The sample as a whole holds a higher share of hits than the screen did.
D1 allo mod: allosteric modulators of human D1 dopamine receptor | AID 641 | B-score at 10 µM | 58,000 tested, 5.9% active | HEK293 D1, CRE-luciferase, dopamine EC30 potentiation; actives deviate in either direction;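 active = luminescence count or its row- and column-corrected plate score outside the 99.7% band of the plate's sample wells, on either side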
Target sequence (P21728 whole entry, looked up): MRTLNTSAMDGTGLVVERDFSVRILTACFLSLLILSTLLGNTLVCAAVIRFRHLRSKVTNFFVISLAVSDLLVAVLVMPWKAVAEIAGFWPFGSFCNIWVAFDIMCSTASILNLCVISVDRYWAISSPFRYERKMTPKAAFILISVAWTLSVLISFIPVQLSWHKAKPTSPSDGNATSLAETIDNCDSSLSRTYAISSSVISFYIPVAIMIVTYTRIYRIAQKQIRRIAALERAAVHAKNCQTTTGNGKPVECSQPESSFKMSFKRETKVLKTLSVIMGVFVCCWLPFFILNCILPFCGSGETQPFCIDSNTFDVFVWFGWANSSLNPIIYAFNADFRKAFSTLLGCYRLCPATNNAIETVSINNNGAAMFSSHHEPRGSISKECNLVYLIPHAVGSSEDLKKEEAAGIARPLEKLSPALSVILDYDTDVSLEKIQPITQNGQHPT
BAP1 block: blocks human BAP1 ubiquitin-AMC hydrolysis | Q92560 | recombinant BAP1, Ub-AMC hydrolysis fluorescence kinetic; stronger effect = lower value | calls only at 20 µM | 72,000 tested, 0.48% active | AID 436;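 active = activity remaining at or below 50% of control, provided the compound also passes the data quality filters; inactive = the rest, including low values that fail the filters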;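 note: 100% = DMSO wells rate and 0% = substrate alone blank rate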
hDAT+cocaine: modulates human dopamine transporter uptake under cocaine; B-score at 10 µM; 110,000 tested, 1.3% active; Q01959; LLC-PK1 hDAT cells, [14C]-dopamine uptake with cocaine IC80; actives deviate in either direction;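 active = Z score or B-score, a plate-position-corrected score, falls beyond the plate's 99.7% confidence bounds, in either direction; inactive = both scores lie inside the 99.7% bounds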;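 note: scored against the spread of the other compound wells on the same plate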
BAP1 inh conf: confirmation of human BAP1 enzyme inhibitors | AID 753 | shares compounds with BAP1 block | 310 tested, 8% active | % of control activity, % at 20 µM | purified BAP1, Ub-ethyl ester hydrolysis, HPLC; stronger effect = lower value;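 active = percent of control activity at or below 60%; inconclusive = HPLC trace unusable from injection failure or solvent front hiding peaks; inactive = the rest, plus ubiquitin peak ratio over a set limit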
The depositor's hits bear a star; i = inactive; ? = inconclusive; / = no result given; + = active, no number.

SMILES | D1 allo mod | BAP1 block | hDAT+cocaine | BAP1 inh conf
CSc1nsc(SCC(=O)Nc2ccccn2)n1 | -0.03 | i | -0.039 | /
CCn1c(=O)c(C(=O)NCCc2ccccc2)c(O)c2ccccc21 | -0.38 | + | 0.27 | 104
O=C(NC12CC3CC(CC(C3)C1)C2)c1cc2nc(-c3ccco3)cc(C(F)(F)F)n2n1 | 0.74 | + | -0.0029 | 79
Nc1ncnc2nc(SCCN3CCCCC3)[nH]c12 | 0.13 | i | / | /
Cc1nn(CCCC(=O)N2CCc3ccccc3C2)c(=O)c2cc3sccc3n12 | 0.071 | i | / | /
COc1ccccc1CNC(=O)CN(c1cccc([N+](=O)[O-])c1)S(=O)(=O)c1ccccc1 | / | i | / | /
Cc1ccccc1CN1CCN(CC2CC3C=CC2C3)CC1 (centres undefined) | / | / | -0.024 | /
CCN1CCN(c2cc(C)c3cc(NC(=O)c4cnccn4)ccc3n2)CC1 | -0.35 | i | -0.28 | /
COc1ccc(Cl)cc1N1C(=O)C2C(c3ccccc3)OC3(C(=O)c4ccccc4C3=O)C2C1=O (centres undefined) | / | i | / | /
O=C(Nc1nc2ccc(Cl)cc2s1)c1ccc(Br)o1 | -0.76 | + | -1.3 | 81
CCN1C(=O)c2cccc3c(NC(=O)c4cccc(F)c4)ccc1c23 | / | i | / | /
O=C(NCCCN1CCOCC1)c1ccc2c(=O)n(CCc3ccccc3)c(=O)[nH]c2c1 | / | / | 1.4 | /
O=C(COc1ccc(Cl)cc1)Nc1nnc(-c2ccc3c(c2)CCCC3)o1 | -0.51 | + | -0.035 | i
CCSc1ccc(NC(=O)CC2c3ccccc3Oc3ccccc32)cc1 | / | i | / | /
O=C(c1ccccc1)N1CCN(C(=O)c2ccc(F)cc2)CC1 | / | i | / | /
CCCCCc1cc(=O)oc2c(C(CCN3CCCCC3)c3cc(OC)c(OC)c(OC)c3)c(OC)cc(OC)c12 (centres undefined) | / | / | -1.4 | /
CC1(C)CC(=O)C2=C(C1)Nc1ccccc1NC2c1ccccc1OCc1ccccc1 (centres undefined) | / | i | / | /
Cc1ccc2[nH]c(=O)c(CN(Cc3ccc4c(c3)OCO4)Cc3nnnn3Cc3ccco3)cc2c1 | -1.8 | + | 1.5 | 102
O=C(Nc1nnc(Cc2ccc(F)cc2)s1)c1cccs1 | / | i | / | /
Cn1c(C(=O)N2CCCc3ccccc32)cc2c(=O)n3ccccc3nc21 | -0.67 | + | / | 110
CCSCCOC(=O)C1=C(C)NC2=C(C(=O)CC(C)(C)C2)C1c1ccccc1F (centres undefined) | / | i | / | /
c1coc(-c2nn3c(Cn4nnc5ccccc54)nnc3s2)c1 | 1.2 | i | -0.26 | /
CCOC(=O)c1cc2c(=O)n3ccccc3nc2n(Cc2ccccc2Cl)c1=N | / | i | / | /
Cc1cc2nn(-c3ccccc3)nc2cc1NC(=O)c1ccc([N+](=O)[O-])cc1Cl | / | i | / | /
COc1ccc(N=C2CCCN2CC(N)=O)cc1 | -0.15 | + | -0.3 | 87
SMILES | D1 allo mod | BAP1 block | hDAT+cocaine | BAP1 inh conf
C#Cc1ccc([C@@H]2C=C(C(=O)N3CCN(Cc4ccccc4)CC3)O[C@H](OCC)[C@H]2CCCO)cc1 | / | / | 1 | /
C=C(Br)Cn1c(CC)nc2ccccc21 | / | / | 0.42 | /
O=C(Nc1ccc(NC(=O)c2ccco2)c(Cl)c1)c1cccc(F)c1 | / | i | / | /
CCCCCCn1c(SCCN2CCOCC2)nc2c1c(=O)[nH]c(=O)n2C | / | i | 0.091 | /
Cc1cccc2cc(CN(Cc3cccs3)Cc3nnnn3Cc3ccccc3)c(=O)[nH]c12 | 0.23 | + | 1.2 | 155
O=C(Nc1nc2ccccc2s1)c1cc(=O)c2ccccc2o1 | / | i | / | /
CCc1ccc2[nH]c(=O)c(CN(Cc3ccccc3)Cc3nnnn3Cc3ccco3)cc2c1 | / | + | 1.7 | 110
O=C(CCN1C(=O)c2ccccc2C1=O)Oc1ccc(C(=O)O)cc1 | / | i | / | /
COC(=O)C1=C(C)NC(=O)NC1c1cc(Cl)ccc1OC (centres undefined) | -0.6 | + | -1 | 103
Cc1cc(C)cc(-n2nc3c(c2NC(=O)c2ccc(S(=O)(=O)N(C)C)cc2)CSC3)c1 | / | i | / | /
CCCCc1ccc(Nc2nc(CCC)cc(=O)[nH]2)cc1 | -1.3 | + | 0.55 | 88
c1ccc2c(c1)N1CCN=C1N2CCN1CCCCC1 | 1 | i | 0.69 | /
COc1ccc2nc(NC(=O)c3ccc(C)c(C)c3)sc2c1 | / | i | / | /
Cn1cccc1-c1nc2ccc(NC(=O)c3ccccc3)cc2[nH]1 | -0.92 | i | 1.6 | /
Cc1ccc(-c2cc(C(F)F)n3ncc(C(=O)NCc4ccco4)c3n2)cc1 | -1.8 | / | -0.21 | /
c1ccc2c(-c3nc(C4CCCCC4)no3)cc(-c3ccncc3)nc2c1 | 2 | + | 1.2 | 90
COc1ccc(C2C(C(C)=O)=C(C)N=c3s/c(=C\c4ccco4)c(=O)n32)c(OC)c1 (centres undefined) | -0.59 | + | 0.55 | 76
COC(=O)c1ccccc1NC(=O)c1sc(=S)n(C)c1N | 0.011 | + | 6* | 51*
O=C(Cn1ccc([N+](=O)[O-])n1)Nc1ccc(I)cc1 | / | i | / | /
Cc1ccc(Cn2nnc3c(=O)[nH]c(C4CCN(S(=O)(=O)c5cc(C)ccc5C)CC4)nc32)cc1 | 1.8 | + | 0.62 | 131
CCCC1C2CN(C(C)C)CC=C2C(C#N)=C(N)C1(C#N)C#N (centres undefined) | 0.29 | + | / | 94
Oc1ccc(Br)cc1/C=N/n1cnc2ccccc21 | -0.089 | + | -0.39 | 130
Cc1nc(N2CCN(c3ccccc3)CC2)nc2c1C(=O)CC(c1ccccc1)C2 (centres undefined) | -0.61 | + | -1.2 | 60
COc1ccccc1N1CCN(C(=O)CSc2nc(-c3ccco3)cc(C(F)(F)F)n2)CC1 | -0.95 | + | 0.94 | 109
COc1ccc(C(=O)Nc2cc3cccc([N+](=O)[O-])c3oc2=O)c(Cl)c1 | / | i | / | /
SMILES | D1 allo mod | BAP1 block | hDAT+cocaine | BAP1 inh conf
CCOC(=O)c1c(NC(=O)CSc2nnc(CNc3ccc(F)cc3)o2)sc(C(C)=O)c1C | 0.61 | + | 0.42 | 68
CCOC(=O)c1c(NC(=O)CSc2nc(C)cc(C)c2C#N)sc(C(C)=O)c1C | 1.6 | + | / | 80
COc1ccc(-c2[nH]nc3c2C(c2ccoc2)C(C#N)=C(N)O3)cc1 (centres undefined) | / | / | -0.53 | /
COc1cc(-c2n(C)c3ccccc3[n+]2C)ccc1O | / | i | / | /
Cc1ccccc1NC(=O)c1ccc(CN2CCc3ccccc3C2)cc1 | / | / | 0.062 | /
CCOc1ccc(Cl)cc1S(=O)(=O)N1CCCCC1 | / | i | / | /
COc1ccc(Cl)cc1NC(=O)C1c2ccccc2Oc2ccccc21 | / | i | / | /
CC(Oc1ccc(F)cc1)C(=O)Nc1sc2c(c1C(=O)NCc1cccnc1)CCCC2 (centres undefined) | / | / | 2 | /
COc1ccccc1C1Oc2ccccc2C2CC(c3ccc(Cl)cc3)=NN21 (centres undefined) | / | i | / | /
O=S(=O)(c1cccs1)N1CN(CC2CCCO2)c2nc3ccccc3nc21 (centres undefined) | / | i | -1.1 | /
CCn1c(N2CCN(C(=O)NC3CCCCC3)CC2)nc2ccccc21 | / | / | 0.08 | /

Source: PubChem
